Source: PubChem BioAssay (National Center for Advancing Translational Sciences (NCATS))
EPAC1 antagonist: qHTS for Antagonist of cAMP-regulated guanine nucleotide exchange factor 3 (EPAC1): primary screen | Potency, µM (titrated, usually from 115 µM), actives largely listed as inhibitors | 360,000 compounds, 0.14% hits | EPAC1 GEF assay, Rap1b-BODIPY-GDP exchange fluorescence | Rap guanine nucleotide exchange factor 3 (Homo sapiens), O95398; further: nearly all actives have a fitted effect of over 50% in size
BRCA1 expr up: qHTS Assay to Identify Small Molecule Activators of BRCA1 Expression | AID 624202, 2012 | MCF7-BRCA1-FFLuc reporter, luminescence, 48 h; response scale: scaled: vehicle 0%, 10 µM genistein 100% | 380,000 compounds, 1.1% hits | Potency, µM (top dose mostly 46.1 µM), actives largely listed as activators; further: nearly all actives have a fitted effect of over 80% in size
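First, MCF7-BRCA1-FFLuc cells (2000/well) attach for 2 h; next, compounds are pin-added and incubated 48 h at 37 °C; finally, luciferase reagent is added and luminescence read after 15 min.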
EPAC2 antag: qHTS for Antagonist of cAMP-regulated guanine nucleotide exchange factor 2 (EPAC2): primary screen | Potency, µM (top dose mostly 114 µM), actives largely listed as inhibitors | 360,000 compounds, 0.18% hits | AID 720708, 2013 | Rap guanine nucleotide exchange factor 4 (Homo sapiens), Q8WZA2 | EPAC2 GEF exchange of Rap1B-BODIPY-GDP, fluorescence; further: nearly all actives have a fitted effect of over 45% in size
EPAC2 ag: qHTS for Agonist of cAMP-regulated guanine nucleotide exchange factor 4 (EPAC2): primary screen | Potency, µM (top dose mostly 154 µM), usual class: activators | EPAC2 activation, biochemical qHTS; response scale: 100% = 6.5 mM cAMP response | AID 720711, 2013 | 360,000 compounds, 0.079% hits | Rap guanine nucleotide exchange factor 4 (Homo sapiens), Q8WZA2; further: nearly all actives have a fitted effect of over 50% in size
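Compounds were added across a concentration range to EPAC2 (100 nM), RAP1B-BODIPY-GDP (250 nM) and GDP (50 uM). After 5 min at room temperature, fluorescence was recorded at 5-min intervals for 30 min.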
EPAC1 agonist: qHTS for Agonist of cAMP-regulated guanine nucleotide exchange factor 3 (EPAC1): primary screen | Rap guanine nucleotide exchange factor 3 (Homo sapiens), O95398 | EPAC1 agonist qHTS, biochemical assay; response scale: 100% = response to 6.5 mM cAMP | Potency, µM (doses to about 154 µM), usual class: activators | 360,000 compounds, 0.073% hits | AID 720707, 2013; further: nearly all actives have a fitted effect of over 60% in size
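Multi-concentration qHTS readout: loss of Rap1B-bound BODIPY-GDP fluorescence driven by 100 nM EPAC1 with excess GDP (50 uM), monitored kinetically at room temperature; agonist response expressed relative to 6.5 mM cAMP.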
USP1-UAF1 inh: Inhibitors of USP1/UAF1: Primary Screen | Ubiquitin carboxyl-terminal hydrolase 1 (Homo sapiens), O94782 | recombinant USP1/UAF1, Ub-Rhodamine cleavage fluorescence | Potency, µM (highest dose often 57.1 µM), hits mostly inhibitors | 390,000 compounds, 0.23% hits | AID 743255, 2014; further: nearly all actives have a fitted effect of over 60% in size
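Step one: compound is pinned into 1nM USP1/UAF1 in HEPES pH 7.8 buffer with TCEP. Step two: 15 min room-temperature incubation. Step three: Ub-Rho (150nM final) starts cleavage, tracked by fluorescence over six one-minute reads.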
Numbers stand for hits; - = inactive; ? = inconclusive; . = not tested or not shown. Hits are enriched below; roughly 1.4% of the tested compounds scored in any of these assays. The call rests on the fitted dose curve; in most records, active means well fitted curve in the direction sought with a large enough effect; inconclusive means small, poorly fitted or top-dose-only effect, or another doubt; inactive means no such curve, though single readings can be large; an effect the other way counts as inactive or inconclusive.

SMILES	EPAC1 antagonist	BRCA1 expr up	EPAC2 antag	EPAC2 ag	EPAC1 agonist	USP1-UAF1 inh
N#C/C(=C1/CCCCCN1)c1nc2ccccc2[nH]1	-	-	-	-	-	-
O=C(O)c1ccc(-n2ncc3c2/C(=C/c2cccc([N+](=O)[O-])c2)CC3)cc1	-	6.3µM	-	-	-	-
Cc1c(C)c2ccc(OCC(=O)Nc3ccc(S(N)(=O)=O)cc3)c(C)c2oc1=O	71µM	-	-	-	-	-
CC(/C=N/NC(=O)c1cccnc1)=C\c1ccccc1	?	3.16µM	-	-	-	-
Brc1ccccc1/C=N/Nc1ccccn1	-	-	-	-	-	-
Cc1ccc(Cn2nc(C)cc2C(=O)Nc2ccccc2Cl)cc1	-	3.98µM	-	-	-	-
CCCN1CCc2c(sc(NC(=O)c3ccc(S(=O)(=O)N(C)c4ccccc4)cc3)c2C(N)=O)C1	-	-	-	112µM	-	?
CNS(=O)(=O)c1cn(CC(=O)N2CCN(c3ccc(C)cc3C)CC2)cc1S(=O)(=O)NC	.	.	.	.	.	-
COC(=O)c1scc(-c2ccc(C)cc2)c1S(=O)(=O)N1CCN(c2ccccc2)CC1	.	.	.	.	.	-
CCOC(=O)Cc1ccc(NC(=O)N2CC(CC)Oc3ccccc32)cc1 (stereo not given)	.	.	.	.	.	-
O=C(Cc1ccc(OCCc2ccccc2)cc1)NO	.	-	.	.	.	.
Cc1csc(NC(=O)Cc2c(F)cccc2Cl)n1	-	4.47µM	-	-	-	-
O=S(=O)(c1ccc(-c2nc3ccccc3s2)cc1)N1CCCC1	-	2.5µM	-	-	-	-
COC(=O)c1ccc(/C(O)=C(\C#N)c2nc3ccccc3s2)cc1	-	5µM	-	-	-	-
Cc1cccc(NC(=O)CSc2n[nH]c(-c3ccncc3)n2)c1C	-	-	-	-	-	-
N#C/C(C(=O)c1ccccc1)=C1/CCCCCN1	-	4µM	-	-	-	-
Cc1ccc(NC(=O)Nc2ccc(Cl)cn2)cc1	-	4.5µM	-	-	-	-
C=CCNc1ncnc2c1ncn2[C@H]1CN(Cc2cc(OC)c(OC)c(OC)c2)C[C@@H](CO)O1	-	-	-	-	-	.
COCCC(=O)N1CCOCC1c1cc(C(=O)Nc2ccccc2)no1 (stereo not given)	-	-	-	-	-	.
O=C(Nc1ccccc1)N1CC=C(c2ccc(F)cc2)CC1	-	4µM	-	-	-	-
CCCC/C=C1\CCc2c([nH]c3ccccc23)C1=O	-	1.41µM	-	-	-	-
COc1ccc(N2CCN(c3nccs3)CC2)cc1	-	11.2µM	?	-	-	?
CC(/C=C1\SC(=S)N(CCCC(=O)Nc2ccc(C(=O)O)c(O)c2)C1=O)=C\c1ccccc1	?	-	?	-	-	-
C=CCN(C(=O)CNS(=O)(=O)c1ccccc1)C(C(=O)NCCOC)c1cccnc1 (stereo not given)	-	-	-	-	-	-
O=c1oc2ccccc2nc1/C=C(O)/C=C\c1ccccc1	-	-	-	63µM	-	?
O=C(CCN1C(=O)/C(=C/c2cccs2)SC1=S)Nc1ccc(C(=O)O)c(O)c1	79µM	-	-	-	-	?
Cc1ccc(-c2ccc(CCC(=O)O)n2-c2ccc(O)cc2)cc1	-	-	-	-	-	-
COc1ccccc1OCC(=O)Nc1cccc(S(=O)(=O)NC2=NCCCCC2)c1	-	-	-	-	?	-
O=C(OCC(=O)N1CCCC1)c1c[nH]c2ccccc12	-	-	-	-	-	-
OCCNc1nc(-c2cccs2)nc2ccccc12	.	-	.	.	.	.
